Source: PubChem BioAssay AID1159580 (chemical genetic matrix, 2015)
Values joined by “and” are separate entries in the source; they are usually repeats but may differ in a detail not shown here. Equal values may be shown once. Screen size: about 5,500 compounds; about 2,000 (36%) were called active. Inconclusive results (about 18%) are left out. No stated cut-off is given here; in the data, active means normalized growth mostly below about 0.91 (no sharp cut-off); inconclusive means no clear call, values can overlap the other calls; inactive means mostly above about 0.92. Some of the results follow.

Experiment: chemical genetic growth profiling, strain panel (AID 1159580);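 further: tested at 20 µM; growth read once vehicle control cultures reached saturation at 30 °C; 1 = growth at the plate median or of vehicle wells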
Conditions: S. cerevisiae deletion strains, growth OD

Measured: normalized growth

O=C(OC[C@H]1O[C@H](OC(=O)c2cc(O)c(O)c(OC(=O)c3cc(O)c(O)c(O)c3)c2)[C@H](OC(=O)c2cc(O)c(O)c(OC(=O)c3cc(O)c(O)c(O)c3)c2)[C@@H](OC(=O)c2cc(O)c(O)c(OC(=O)c3cc(O)c(O)c(O)c3)c2)[C@@H]1OC(=O)c1cc(O)c(O)c(OC(=O)c2cc(O)c(O)c(O)c2)c1)c1cc(O)c(O)c(OC(=O)c2cc(O)c(O)c(O)c2)c1
0.0975 (active) and 1.03 (inactive): locus YJL095W, strain BCK1, stronger effect = lower value
active: locus YAL013W, strain DEP1, stronger effect = lower value 0.088 | locus YAL021C, strain ccr4, stronger effect = lower value 0.273 | locus YAL026C, strain drs2, stronger effect = lower value 0.572 | locus YAL030W, strain snc1, stronger effect = lower value 0.889 | locus YBL061C, strain skt5, stronger effect = lower value 0.68 | locus YBR009C, strain hhf1, stronger effect = lower value 0.788 | locus YBR021W, strain FUR4, stronger effect = lower value 0.148 | locus YBR023C, strain chs3, stronger effect = lower value 0.537 | locus YBR229C, strain ROT2, stronger effect = lower value 0.0601 | locus YBR231C, strain swc5, stronger effect = lower value 0.581 | locus YBR279W, strain paf1, stronger effect = lower value 0.686 | locus YCL011C, strain gbp2, stronger effect = lower value 0.782 | locus YCL016C, strain dcc1, stronger effect = lower value 0.735 | locus YCL029C, strain bik1, stronger effect = lower value 0.0912 | locus YCL061C, strain MRC1, stronger effect = lower value 0.759 | locus YCL069W, strain vba3, stronger effect = lower value 0.8 | locus YCR088W, strain abp1, stronger effect = lower value 0.834 | locus YDL035C, strain GPR1, stronger effect = lower value 0.0826 | locus YDL040C, strain nat1, stronger effect = lower value 0.824 | locus YDL074C, strain BRE1, stronger effect = lower value 0.148 | locus YDL101C, strain DUN1, stronger effect = lower value 0.0829 | locus YDL134C, strain PPH21, stronger effect = lower value 0.0788 | locus YDL185W, strain tfp1, stronger effect = lower value 0.0903 | locus YDL192W, strain arf1, stronger effect = lower value 0.0892 | locus YDR069C, strain doa4, stronger effect = lower value 0.524 | locus YDR101C, strain arx1, stronger effect = lower value 0.0922 | locus YDR137W, strain rgp1, stronger effect = lower value 0.327 | locus YDR150W, strain NUM1, stronger effect = lower value 0.0891 | locus YDR159W, strain sac3, stronger effect = lower value 0.66 | locus YDR162C, strain NBP2, stronger effect = lower value 0.079 | locus YDR195W, strain ref2 0.839 | locus YDR297W, strain sur2, stronger effect = lower value 0.823 | locus YDR318W, strain mcm21, stronger effect = lower value 0.0987 | locus YDR334W, strain swr1, stronger effect = lower value 0.632 | locus YDR335W, strain msn5, stronger effect = lower value 0.747 | locus YDR388W, stronger effect = lower value 0.0902 | locus YDR502C, strain sam2, stronger effect = lower value 0.101 | locus YEL003W, strain gim4, stronger effect = lower value 0.748 | locus YEL037C, strain rad23, stronger effect = lower value 0.771 | locus YEL061C, strain CIN8, stronger effect = lower value 0.0806 | locus YER015W, strain faa2, stronger effect = lower value 0.531 | locus YER016W, strain bim1, stronger effect = lower value 0.8 | locus YER110C, stronger effect = lower value 0.111 | locus YER111C, strain swi4, stronger effect = lower value 0.404 | locus YER155C, strain BEM2, stronger effect = lower value 0.112 | locus YER167W, strain BCK2, stronger effect = lower value 0.0894 | locus YFR010W, strain ubp6, stronger effect = lower value 0.701 | locus YGL078C, strain dbp3, stronger effect = lower value 0.0891 | locus YGL086W, strain mad1, stronger effect = lower value 0.0871 | locus YGL167C, strain pmr1, stronger effect = lower value 0.724 | locus YGL173C, strain kem1, stronger effect = lower value 0.54 | locus YGL248W, strain PDE1, stronger effect = lower value 0.0713 | locus YGL253W, strain hxk2, stronger effect = lower value 0.796 | locus YGR078C, strain PAC10, stronger effect = lower value 0.084 | locus YGR135W, strain pre9, stronger effect = lower value 0.0994 | locus YGR229C, strain SMI1, stronger effect = lower value 0.102 | locus YGR252W, strain gcn5, stronger effect = lower value 0.231 | locus YHR013C, strain ard1, stronger effect = lower value 0.597 | locus YHR027C, strain rpn1, stronger effect = lower value 0.455 | locus YHR079C, strain IRE1 (second series), stronger effect = lower value 0.0958 | locus YHR094C, strain hxt1, stronger effect = lower value 0.0909 | locus YHR129C, strain ARP1, stronger effect = lower value 0.105 | locus YHR142W, strain chs7, stronger effect = lower value 0.535 | locus YHR200W, strain rpn10, stronger effect = lower value 0.0922 | locus YIL066C, strain RNR3, stronger effect = lower value 0.0729 | locus YIL073C, strain SPO22, stronger effect = lower value 0.167 | locus YIL125W, strain kgd1, stronger effect = lower value 0.0846 | locus YIR030C, strain dcg1, stronger effect = lower value 0.0869 | locus YJL092W, strain hpr5, stronger effect = lower value 0.866 | locus YJL095W, strain BCK1 (second series), stronger effect = lower value 0.789 | locus YJL134W, strain LCB3, stronger effect = lower value 0.0741 | locus YJL164C, strain tpk1, stronger effect = lower value 0.781 | locus YJL166W, strain qcr8, stronger effect = lower value 0.839 | locus YJL168C, strain set2, stronger effect = lower value 0.087 | locus YJL187C, strain SWE1 (second series), stronger effect = lower value 0.0725 | locus YJR043C, strain POL32, stronger effect = lower value 0.101
0.0838 (active) and 1.05 (inactive): locus YHR030C, strain SLT2, stronger effect = lower value
inactive: locus YBR171W, strain sec66, stronger effect = lower value 0.931 | locus YDL005C, strain med2, stronger effect = lower value 1.02 | locus YDR001C, strain nth1, stronger effect = lower value 0.998 | locus YDR392W, strain spt3, stronger effect = lower value 0.742 | locus YEL061C, strain CIN8 (second series), stronger effect = lower value 0.926 | locus YER155C, strain BEM2 (second series), stronger effect = lower value 0.99 | locus YGL227W, strain vid30, stronger effect = lower value 1 | locus YGL240W, strain doc1, stronger effect = lower value 0.979 | locus YHR079C, strain IRE1, stronger effect = lower value 1.05 | locus YJL115W, strain asf1, stronger effect = lower value 0.979 | locus YJL129C, strain trk1, stronger effect = lower value 0.872 | locus YJL154C, strain vps35, stronger effect = lower value 0.965 | locus YJR066W, strain TOR1, stronger effect = lower value 0.967
